Most compounds without a hit are left out; they make up all but 21% or so of the library.
Shiga toxin inh: inhibitors of Shiga toxin in Vero cells. Vero cells, Shiga toxin protein synthesis inhibition reporter. 290,000 tested, 9.2% active. inhibition, % at 38.7 µM; in the data active means inhibition mostly above about 28%, no sharp cut-off; inactive means mostly below about 43%; further: 0% is about no effect
CHX counter: counter-screen hit for Shiga toxin inhibitors, cycloheximide; cell reporter, cycloheximide protein synthesis inhibition counterscreen; max response, %; 300,000 tested, 12% active; AID 2314; in the data active means max response mostly above about 13%, no sharp cut-off; inactive means mostly below about 14%; further: read at 38.3 µM for the half of the compounds with a filed dose; 0% is about no effect
Pf growth 96h: P. falciparum growth inhibition at 96 hour, primary screen for plastid delayed-death inhibitors. P. falciparum luciferase reporter growth, 96 h. 320,000 tested, 6.9% active. Potency, µM (highest dose often 28.7 µM), without a hit: at the top dose activity change, negative = inhibition, most hits filed as inhibitors; further: potency means the concentration at half of the fitted maximal effect; on the % scale 0 is the no-effect control and ±100 the full control effect
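Two parasite generations (96 h, 37 C, 5% CO2) of compound exposure in infected erythrocytes (0.05% parasitemia, 2% hematocrit). Luciferase-reporter P. falciparum; decreased luminescence indicates inhibited growth, aimed at apicoplast-acting delayed death.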
Pf growth 48h: inhibits P. falciparum growth in the first generation, 48 h; P. falciparum luciferase growth in erythrocytes, 48 h; Potency, µM (highest dose often 28.7 µM), inactives show top-dose activity change, negative = inhibition, most hits filed as inhibitors; 310,000 tested, 5.9% active; further: potency means the concentration at half of the fitted maximal effect; on the % scale 0 is the no-effect control and ±100 the full control effect
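Parasite viability was followed by luminescence of a genomically integrated firefly luciferase. Cultures held 0.1% parasitemia at 2% hematocrit (final), incubated under 5% CO2 at 37 C.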
NS1 function inh: influenza NS1 inhibition; Potency, µM (highest dose often 46.1 µM), inactives show top-dose activity, positive = more growth; 270,000 tested, 0.4% active; AID 2326; calls by dose curve; further: potency means the concentration at half of the fitted maximal effect; actives are rising curves; nearly all actives have a fitted effect of over 50% in size
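OD600 was taken as the measure of yeast growth restored by compound in an NS1-expressing S. cerevisiae strain. Cells had been washed out of glucose medium and diluted 1:100 into galactose -URA medium, pH 6.0.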
Numbers without * were called inactive; ? = inconclusive; / = no result given; + = active, no number. Unless noted, the call rests on the fitted dose curve; in most records, active means well fitted inhibition curve with a large enough effect; inconclusive means small, poorly fitted or top-dose-only effect, or another doubt; inactive means no such curve, though single readings can be large or run the other way.

SMILES	Shiga toxin inh	CHX counter	Pf growth 96h	Pf growth 48h	NS1 function inh
Cc1ccc2c(c1)N(S(=O)(=O)c1ccc(CN3C(=O)c4cccnc4C3=O)s1)CCO2	9	10	4.1µM*	25%	-18%
Cc1nn(C)cc1CN(C)C(=O)c1nn2c(c1Br)NC(c1cccs1)CC2C(F)(F)F (stereo not given)	-14	-4	5.2µM*	13µM*	-4%
CCC(=O)Oc1ccc2c(c1)O/C(=C\c1ccco1)C2=O	43*	16*	38%	42%	-87%
Cc1ccccc1C(=O)OCCN1CCOCC1	-2	23*	8.3µM*	9%	12%
CC(=O)Nc1ccc(S(=O)(=O)Oc2cccc(N3C(=O)C4CCCCC4C3=O)c2)cc1 (stereo not given)	-11	2	89%	13µM*	-5%
O=C(c1ccc2c(c1)OCCO2)N1CCN(c2ncc(C(F)(F)F)cc2Cl)CC1	/	/	23%	-9%	/
Nc1nc(NCCCN2CCOCC2)nc(Nc2ccc(Cl)cc2)c1[N+](=O)[O-]	6	0	-13%	?	-1%
O=C(NCC1COc2ccccc2O1)c1cn(Cc2ccc(F)cc2)nn1 (stereo not given)	19	-4	10%	24%	-2%
Cc1ccc(C2CC(c3cccs3)=NN2C(=O)CSc2nc(=O)n3cc(C)ccc3n2)cc1 (stereo not given)	/	/	5.2µM*	?	/
CN1CCN(C(=S)Nc2ccc(Cl)cc2)CC1	3	-3	16%	6%	4%
COc1ccc(/C=C2\SC(=S)N(CCC(=O)NCCCn3ccnc3)C2=O)cc1	16	18*	?	?	2%
COc1cc(NC(=O)C/C(C)=N/NC(=O)C(=O)NCCO)c(OC)cc1Cl	23	-2	24%	-4%	-3%
COc1cccc(OC)c1C(=O)Nc1cccnc1	-11	-4	38%	?	/
Cn1c(SCc2ccccc2Cl)nnc1-c1cnccn1	133*	24*	27%	54%	-19%
Cc1cc(C(=O)CSc2nnnn2C)c(C)n1-c1cccc(F)c1	122*	40*	?	91%	-14%
COc1ccccc1C(=O)OCC(=O)Nc1cc(S(=O)(=O)N2CCOCC2)ccc1N1CCCC1	-22	-2	2%	0%	-8%
Cc1ccc(CNC(=O)c2cc(C3CC3)nc3c2cnn3C(C)C)cc1	/	/	?	13µM*	/
O=c1[nH]c2ccc(N=Cc3c(O)ccc4cc(Br)ccc34)cc2[nH]1	-8	-4	30%	21%	1%
Cc1ccc(C(=O)NC(=S)NCC2CCCO2)cc1 (stereo not given)	102	65*	?	101%	8%
CCN(CC)CCN1C(=O)C2C3c4ccccc4C(c4ccccc43)C2C1=O (stereo not given)	-16	4	5.2µM*	?	1%
CCOc1cc(C(=O)Nc2cc3c(cc2N2CCOCC2)n(C)c(=O)n3C)cc(OCC)c1OCC	-8	1	8.3µM*	-16%	11%
Cc1sc2ncnc(NCc3ccco3)c2c1C	6	-3	9.3µM*	-5%	-5%
CC(=O)N1c2ccc(S(=O)(=O)N(C)Cc3ccco3)cc2CC1C (stereo not given)	-11	-2	37%	5%	0%
CCCCc1ccc(NC(=O)COCC)cc1	44*	50*	/	?	-5%
COc1ccc(C(=O)Nc2cnc3ccccn3c2=O)cc1	97*	46*	?	71%	-2%
SMILES	Shiga toxin inh	CHX counter	Pf growth 96h	Pf growth 48h	NS1 function inh
O=C(CN1CC[n+]2c(-c3cccs3)csc21)c1ccc(-c2ccccc2)cc1	30	9	?	13µM*	?
C=CCC(=O)NC1CCCc2c1cnn2-c1cc(F)cc(F)c1 (stereo not given)	17	-1	-15%	18%	-21%
NC(=O)NCCCC(=O)NCC(c1ccccc1Cl)c1c[nH]c2ccccc12 (stereo not given)	-4	1	?	/	-6%
O=C(Cn1c(=O)n(CCCC(=O)NC2CCCC2)c(=O)c2ccccc21)NCCC1=CCCCC1	-3	-3	?	12%	-6%
COc1ccccc1/C=N/NC(=O)c1cccc(NC(=O)c2ccccc2C)c1	-6	1	?	13%	5%
Cc1ccc(N(C(=O)Cn2nnc3ccccc32)C(C(=O)NCc2ccco2)c2cccnc2)cc1 (stereo not given)	-4	21	?	10µM*	?
COc1ccc(N2CCN(S(=O)(=O)CC34CCC(CC3=O)C4(C)C)CC2)cc1 (stereo not given)	-2	1	?	-15%	9%
CC1(CCc2ccccc2)NC(=O)N(CC(=O)O)C1=O (stereo not given)	-7	-4	60%	12%	-2%
O=[N+]([O-])c1ccc(CN2CCN(c3ccc4ccccc4n3)CC2)cc1	18	14	?	-13%	/
COc1ccc(-c2c(-c3cc(OC)cc(OC)c3)n(C)c3ccc(-c4cc(F)cc(OC)c4)cc23)cc1	/	/	?	0%	/
C[C@H](NC(=O)N1CCn2c1nc1ccccc12)C(=O)NCc1ccc(F)cc1	6	-2	22%	31%	-10%
CC(C)C(=O)Nc1cc2c(cc1C(=O)c1ccccc1)OCCO2	-10	-2	1.3µM*	?	-4%
CCOc1ccc(NC(=O)CSc2nc3ccccc3c(=O)n2CCCC(=O)NCCCN2CCCC2=O)cc1	-7	-1	1%	?	/
N#Cc1ccc(C23CC4CC(CC(C4)C2)C3)[nH]c1=O	18	12	3.7µM*	?	7%
COc1ccc(NC(=O)c2ccc(NC(=O)c3cccs3)cc2)cc1	1	9	76%	-8%	21%
COC(=O)c1ccc(NC(=S)N2CCN(Cc3ccc(Cl)cc3)CC2)cc1	18	11	12%	-14%	-37%
CCN(CC)S(=O)(=O)c1ccc2c(c1)nc(SCC(=O)N1CCCCCC1)n2-c1ccc(OC)cc1	-4	-3	/	13µM*	8%
CCC(=O)c1ccc(N2CCN(C(=O)c3ccccc3F)CC2)c(F)c1	-5	20	0%	28%	/
CC(C)c1nc2cc(C(=O)N(C)C3CCOCC3)ccc2o1	42*	37*	73%	33%	-2%
O=C(c1ccc2oc(CCCc3ccccc3)nc2c1)N1CCCCC1CO (stereo not given)	55*	38*	-1%	30%	-9%
Cc1ccc(C)c(NC(=O)C(OC(=O)c2ccc(NC(=O)CC#N)cc2)c2ccccc2)c1 (stereo not given)	/	/	?	10µM*	/
COc1ccccc1NC(=S)NC(=O)C1CC1	-3	-2	15%	4%	-2%
CC(NCc1cccs1)c1ccccc1 (stereo not given)	30	-1	12µM*	36%	-4%
Cc1ccc(S(=O)(=O)N2CCOCC2)cc1C(=O)OCC(=O)Nc1ccc2[nH]c(=O)[nH]c2c1	/	/	2%	36%	/
CCC(C)NC(=O)CSc1ccc(Cl)cc1 (stereo not given)	+	18*	3.3µM*	53%	5%
SMILES	Shiga toxin inh	CHX counter	Pf growth 96h	Pf growth 48h	NS1 function inh
CCN(CC)CCNC(=O)c1ccc2c(c1NCCO)C(=O)c1ccccc1C2=O	40*	17	4.7µM*	2.6µM*	7%
O=C(O)c1ccc(CNCc2ccc(Cl)cc2)cc1	9	-5	?	9%	6%
Cc1ccc(C(CC(=O)O)C2CCOC(C)(C)C2)cc1 (stereo not given)	-14	-2	-3%	/	9%
Cc1cc(C)n(C(=O)CNC(=O)c2cccc(F)c2)n1	3	-3	29%	10%	-4%
Cc1ccccc1OCC(=O)Nc1ccc2c(c1)C(=O)c1ccccc1C2=O	38*	23*	43%	26%	16%
CCOc1ccc(N(CC(=O)Nc2ccc(C)cc2)S(=O)(=O)c2c(C)[nH]c(=O)[nH]c2=O)cc1	-10	-2	-4%	5%	-2%

Screening results: PubChem, National Center for Advancing Translational Sciences (NCATS)
